Laboratory results reported in the supplement of paper PMC10849652.
Targets with a hit are over-represented here; the source holds about 7,900 in all. About 0.6% of all pairs of compound and target were hits.

What was measured:
Test in all cases: log2 fold change, soluble protein after heating vs DMSO (PISA); higher = thermal stabilisation; K562 cells, 10 uM, 30 min; active = over 0.2 and 3.5 SD of the protein, either way, in both replicates (recomputed)
saracatinib = compound: CN1CCN(CCOc2cc(OC3CCOCC3)c3c(Nc4c(Cl)ccc5c4OCO5)ncnc3c2)CC1 [saracatinib]
In short: (§1)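 Soluble protein was defined as the supernatant after 21,000xg for 90 min. It came from K562 cells at 2×10^6 cells/mL given 10 μM compound for 30 min, heated in aliquots for 3 min across 48°C-58°C, pooled, and extracted in PBS with 0.5% NP-40 at 4°C, and was quantified by TMTpro 16plex LC-MS/MS with equalised channel sums. Thermal stability against control samples, from duplicates, is reported as log2 fold change.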

sotrastaurin = compound: CN1CCN(c2nc(C3=C(c4c[nH]c5ccccc45)C(=O)NC3=O)c3ccccc3n2)CC1 [sotrastaurin]
In short: as §1

alvocidib = compound: CN1CC[C@H](c2c(O)cc(O)c3c(=O)cc(-c4ccccc4Cl)oc23)[C@H](O)C1 [alvocidib]
In short: as §1

Tubastatin A = compound: CN1CCc2c(c3ccccc3n2Cc2ccc(C(=O)NO)cc2)C1 [Tubastatin A]
In short: as §1

[1] = compound: CNC(=O)C1=CC=CC=C1NC2=NC(=NC=C2Cl)NC3=C(C=C(C=C3)N4CCOCC4)OC
In short: as §1

defactinib = compound: CNC(=O)c1ccc(Nc2ncc(C(F)(F)F)c(NCc3nccnc3N(C)S(C)(=O)=O)n2)cc1 [defactinib]
In short: as §1

rucaparib = compound: CNCc1ccc(-c2[nH]c3cc(F)cc4c3c2CCNC4=O)cc1 [rucaparib]
In short: as §1

[2] = compound: CNc1nc(-c2ccc3c(N)n[nH]c3c2)cc(N2C[C@@H](C(=O)NC3CCCCC3)CC[C@H]2C)n1
In short: as §1

encorafenib = compound: COC(=O)N[C@@H](C)CNc1nccc(-c2cn(C(C)C)nc2-c2cc(Cl)cc(NS(C)(=O)=O)c2F)n1 [encorafenib]
In short: as §1

[3] = compound: COC(=O)[C@H](CCSC)NC(=O)C1=C(C=C(C=C1)NC[C@H](CS)N)C2=CC=CC=C2
In short: as §1

[4] = compound: COC1=CC=C(C=C1)CN2C=CC3=C2C=C(C=C3)C(=O)NO
In short: as §1

filanesib = compound: CON(C)C(=O)N1N=C(c2cc(F)ccc2F)S[C@@]1(CCCN)c1ccccc1 [filanesib]
In short: as §1

zotarolimus = compound: CO[C@H]1C[C@@H]2CC[C@@H](C)[C@@](O)(O2)C(=O)C(=O)N2CCCC[C@H]2C(=O)O[C@H]([C@H](C)C[C@@H]2CC[C@H](n3cnnn3)[C@H](OC)C2)CC(=O)[C@H](C)/C=C(\C)[C@@H](O)[C@@H](OC)C(=O)[C@H](C)C[C@H](C)/C=C/C=C/C=C/1C [zotarolimus]
In short: as §1

idasanutlin = compound: COc1cc(C(=O)O)ccc1NC(=O)[C@@H]1N[C@@H](CC(C)(C)C)[C@](C#N)(c2ccc(Cl)cc2F)[C@H]1c1cccc(Cl)c1F [idasanutlin]
In short: as §1

alisertib = compound: COc1cc(Nc2ncc3c(n2)-c2ccc(Cl)cc2C(c2c(F)cccc2OC)=NC3)ccc1C(=O)O [alisertib]
In short: as §1

[5] = compound: COc1cc2nc(-c3cc(F)ccc3O)nc(N[C@@H]3CNC[C@H]3C(C)(C)O)c2cc1OC
In short: as §1

gefitinib = compound: COc1cc2ncnc(Nc3ccc(F)c(Cl)c3)c2cc1OCCCN1CCOCC1 [gefitinib]
In short: as §1

[6] = compound: COc1cccc2cc(-c3nc([C@H]4CC[C@H](C(=O)O)CC4)n4ncnc(N)c34)[nH]c12
In short: as §1

lapatinib = compound: CS(=O)(=O)CCNCc1ccc(-c2ccc3ncnc(Nc4ccc(OCc5cccc(F)c5)c(Cl)c4)c3c2)o1 [lapatinib]
In short: as §1

pictilisib = compound: CS(=O)(=O)N1CCN(Cc2cc3nc(-c4cccc5[nH]ncc45)nc(N4CCOCC4)c3s2)CC1 [pictilisib]
In short: as §1

UniProt Q8WUM4, sequence (Q8WUM4 whole entry, looked up): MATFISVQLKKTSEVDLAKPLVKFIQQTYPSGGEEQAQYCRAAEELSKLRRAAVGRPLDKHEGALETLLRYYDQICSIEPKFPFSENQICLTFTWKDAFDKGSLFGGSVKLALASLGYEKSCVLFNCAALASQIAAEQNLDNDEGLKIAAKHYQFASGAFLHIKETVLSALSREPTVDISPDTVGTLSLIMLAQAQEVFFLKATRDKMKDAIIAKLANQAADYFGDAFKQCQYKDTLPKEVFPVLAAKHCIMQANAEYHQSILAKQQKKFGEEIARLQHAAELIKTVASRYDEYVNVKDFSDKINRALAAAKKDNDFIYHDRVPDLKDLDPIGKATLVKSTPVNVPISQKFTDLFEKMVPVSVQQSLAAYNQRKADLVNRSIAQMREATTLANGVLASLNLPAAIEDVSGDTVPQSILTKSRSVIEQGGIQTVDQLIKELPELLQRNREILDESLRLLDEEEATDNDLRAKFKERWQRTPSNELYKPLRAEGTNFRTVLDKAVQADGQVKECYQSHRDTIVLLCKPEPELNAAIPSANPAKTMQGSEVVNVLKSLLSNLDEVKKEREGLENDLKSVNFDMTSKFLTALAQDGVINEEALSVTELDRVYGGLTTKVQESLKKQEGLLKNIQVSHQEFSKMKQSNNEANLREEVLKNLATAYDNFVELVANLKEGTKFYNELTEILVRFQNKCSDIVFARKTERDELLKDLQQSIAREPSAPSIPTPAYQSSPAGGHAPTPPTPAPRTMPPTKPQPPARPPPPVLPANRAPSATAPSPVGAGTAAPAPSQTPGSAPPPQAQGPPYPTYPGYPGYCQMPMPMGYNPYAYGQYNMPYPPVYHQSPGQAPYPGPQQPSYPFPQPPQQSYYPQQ
UniProt Q8WUA2, sequence (Q8WUA2 whole entry, looked up): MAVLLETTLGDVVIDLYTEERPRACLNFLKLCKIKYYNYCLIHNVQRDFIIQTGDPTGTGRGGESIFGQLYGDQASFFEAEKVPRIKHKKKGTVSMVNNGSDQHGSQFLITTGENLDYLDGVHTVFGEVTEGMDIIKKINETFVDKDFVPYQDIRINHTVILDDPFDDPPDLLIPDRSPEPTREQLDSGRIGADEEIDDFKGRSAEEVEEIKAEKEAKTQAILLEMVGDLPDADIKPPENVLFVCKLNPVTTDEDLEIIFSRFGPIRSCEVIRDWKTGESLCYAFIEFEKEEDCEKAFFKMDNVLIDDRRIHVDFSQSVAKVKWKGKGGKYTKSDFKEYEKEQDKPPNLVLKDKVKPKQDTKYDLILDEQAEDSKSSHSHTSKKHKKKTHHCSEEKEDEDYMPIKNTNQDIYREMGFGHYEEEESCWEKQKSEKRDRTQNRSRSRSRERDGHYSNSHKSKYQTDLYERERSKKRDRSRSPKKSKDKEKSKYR
UniProt Q15185, sequence (Q15185 whole entry, looked up): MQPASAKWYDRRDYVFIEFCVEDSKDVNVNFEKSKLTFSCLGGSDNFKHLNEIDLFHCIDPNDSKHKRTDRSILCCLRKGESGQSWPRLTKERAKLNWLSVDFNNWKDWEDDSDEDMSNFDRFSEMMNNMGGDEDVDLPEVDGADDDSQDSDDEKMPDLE
UniProt O00628, sequence (O00628 whole entry, looked up): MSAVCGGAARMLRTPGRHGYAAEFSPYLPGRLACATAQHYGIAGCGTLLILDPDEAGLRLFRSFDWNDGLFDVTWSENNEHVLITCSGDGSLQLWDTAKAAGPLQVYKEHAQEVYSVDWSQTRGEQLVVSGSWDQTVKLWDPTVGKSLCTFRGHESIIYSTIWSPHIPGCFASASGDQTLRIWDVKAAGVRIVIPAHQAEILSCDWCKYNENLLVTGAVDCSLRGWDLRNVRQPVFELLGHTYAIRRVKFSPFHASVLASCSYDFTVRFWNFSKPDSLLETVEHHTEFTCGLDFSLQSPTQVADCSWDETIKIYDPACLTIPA
UniProt P28340, sequence (P28340 whole entry, looked up): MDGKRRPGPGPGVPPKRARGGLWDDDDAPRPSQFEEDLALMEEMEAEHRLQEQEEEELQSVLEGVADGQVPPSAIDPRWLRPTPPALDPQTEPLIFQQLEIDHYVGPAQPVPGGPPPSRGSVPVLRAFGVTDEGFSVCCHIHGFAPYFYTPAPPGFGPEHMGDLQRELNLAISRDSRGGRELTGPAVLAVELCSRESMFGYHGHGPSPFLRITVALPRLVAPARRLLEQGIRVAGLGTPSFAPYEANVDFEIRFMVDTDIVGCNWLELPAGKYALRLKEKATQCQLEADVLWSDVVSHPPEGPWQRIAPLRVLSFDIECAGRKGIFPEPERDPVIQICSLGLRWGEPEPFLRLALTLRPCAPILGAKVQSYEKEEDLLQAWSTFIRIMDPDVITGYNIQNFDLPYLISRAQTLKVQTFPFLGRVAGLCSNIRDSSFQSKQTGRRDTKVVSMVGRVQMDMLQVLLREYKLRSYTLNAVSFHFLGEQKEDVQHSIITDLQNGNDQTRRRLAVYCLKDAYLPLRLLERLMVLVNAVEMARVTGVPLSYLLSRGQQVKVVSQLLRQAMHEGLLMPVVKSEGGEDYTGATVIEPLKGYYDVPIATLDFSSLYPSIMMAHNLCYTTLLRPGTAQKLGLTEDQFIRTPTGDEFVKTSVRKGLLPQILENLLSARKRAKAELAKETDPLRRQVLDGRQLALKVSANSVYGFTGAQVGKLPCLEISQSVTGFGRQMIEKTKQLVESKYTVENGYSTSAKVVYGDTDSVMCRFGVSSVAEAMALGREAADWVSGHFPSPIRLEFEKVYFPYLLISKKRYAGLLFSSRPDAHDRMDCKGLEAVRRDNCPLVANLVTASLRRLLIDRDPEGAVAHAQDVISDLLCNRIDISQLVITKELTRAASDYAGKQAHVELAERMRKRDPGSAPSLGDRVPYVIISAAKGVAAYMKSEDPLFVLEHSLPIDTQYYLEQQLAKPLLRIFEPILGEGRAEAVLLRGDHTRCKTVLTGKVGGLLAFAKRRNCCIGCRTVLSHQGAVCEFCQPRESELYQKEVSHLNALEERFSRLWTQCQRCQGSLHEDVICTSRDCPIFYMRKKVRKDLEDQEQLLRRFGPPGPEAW
UniProt Q9Y3C6, sequence (Q9Y3C6 whole entry, looked up): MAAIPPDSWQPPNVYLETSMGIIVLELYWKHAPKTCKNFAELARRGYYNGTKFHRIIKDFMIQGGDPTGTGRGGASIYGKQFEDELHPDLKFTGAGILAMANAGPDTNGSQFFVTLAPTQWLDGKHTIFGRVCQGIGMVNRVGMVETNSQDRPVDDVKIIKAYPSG
UniProt Q9BTU6, sequence (Q9BTU6 whole entry, looked up): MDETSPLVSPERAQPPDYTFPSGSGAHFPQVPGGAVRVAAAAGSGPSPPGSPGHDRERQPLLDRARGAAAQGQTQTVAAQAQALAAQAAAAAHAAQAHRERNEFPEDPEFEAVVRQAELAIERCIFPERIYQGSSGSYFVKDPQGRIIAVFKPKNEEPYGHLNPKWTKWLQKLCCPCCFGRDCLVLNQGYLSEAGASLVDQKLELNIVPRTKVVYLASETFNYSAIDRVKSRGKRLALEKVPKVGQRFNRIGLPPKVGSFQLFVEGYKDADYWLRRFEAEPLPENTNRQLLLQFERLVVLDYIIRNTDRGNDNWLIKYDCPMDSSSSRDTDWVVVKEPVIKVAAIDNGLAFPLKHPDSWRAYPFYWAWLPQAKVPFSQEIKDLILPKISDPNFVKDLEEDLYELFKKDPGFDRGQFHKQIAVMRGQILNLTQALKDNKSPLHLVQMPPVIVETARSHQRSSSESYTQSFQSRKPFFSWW
UniProt O00625, sequence (O00625 whole entry, looked up): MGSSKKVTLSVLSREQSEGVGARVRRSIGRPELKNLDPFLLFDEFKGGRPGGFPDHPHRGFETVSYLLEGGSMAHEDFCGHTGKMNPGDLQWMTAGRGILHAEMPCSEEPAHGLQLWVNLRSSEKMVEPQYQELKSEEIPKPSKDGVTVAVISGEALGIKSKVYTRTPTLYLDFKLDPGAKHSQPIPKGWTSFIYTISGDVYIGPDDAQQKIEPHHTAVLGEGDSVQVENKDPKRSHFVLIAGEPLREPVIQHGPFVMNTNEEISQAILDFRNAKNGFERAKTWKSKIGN
UniProt Q8N4L2, sequence (Q8N4L2 whole entry, looked up): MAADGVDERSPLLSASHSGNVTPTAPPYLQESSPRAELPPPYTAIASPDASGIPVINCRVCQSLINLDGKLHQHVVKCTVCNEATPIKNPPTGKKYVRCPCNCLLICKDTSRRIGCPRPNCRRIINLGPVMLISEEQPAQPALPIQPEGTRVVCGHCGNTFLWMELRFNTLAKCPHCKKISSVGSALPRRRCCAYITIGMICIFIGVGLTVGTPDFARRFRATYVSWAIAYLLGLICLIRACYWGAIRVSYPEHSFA
UniProt O60678, sequence (O60678 whole entry, looked up): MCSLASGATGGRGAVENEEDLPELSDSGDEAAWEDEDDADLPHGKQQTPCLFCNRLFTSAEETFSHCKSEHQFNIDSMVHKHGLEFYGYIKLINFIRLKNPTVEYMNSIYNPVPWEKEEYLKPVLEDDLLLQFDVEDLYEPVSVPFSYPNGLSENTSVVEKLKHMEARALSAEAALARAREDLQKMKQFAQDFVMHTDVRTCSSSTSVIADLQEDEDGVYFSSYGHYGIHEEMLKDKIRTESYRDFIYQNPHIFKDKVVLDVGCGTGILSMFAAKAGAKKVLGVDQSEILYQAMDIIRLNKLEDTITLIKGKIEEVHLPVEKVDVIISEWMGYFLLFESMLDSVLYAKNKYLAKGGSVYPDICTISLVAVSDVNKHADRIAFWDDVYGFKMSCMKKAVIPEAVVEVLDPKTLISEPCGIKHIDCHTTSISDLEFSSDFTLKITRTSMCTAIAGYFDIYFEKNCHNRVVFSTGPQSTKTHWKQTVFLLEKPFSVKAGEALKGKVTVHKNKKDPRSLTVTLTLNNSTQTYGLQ

Target	log2 fold change (saracatinib)	log2 fold change (sotrastaurin)	log2 fold change (alvocidib)	log2 fold change (Tubastatin A)	log2 fold change [1]	log2 fold change (defactinib)	log2 fold change (rucaparib)	log2 fold change [2]	log2 fold change (encorafenib)	log2 fold change [3]	log2 fold change [4]	log2 fold change (filanesib)	log2 fold change (zotarolimus)	log2 fold change (idasanutlin)	log2 fold change (alisertib)	log2 fold change [5]	log2 fold change (gefitinib)	log2 fold change [6]	log2 fold change (lapatinib)	log2 fold change (pictilisib)
PBK (UniProt Q96KB5)	0.01 (inactive)	-0.205 (inactive)	-0.02 (inactive)	0.089 (inactive)	0.093 (inactive)	-0.15 (inactive)	0.187 (inactive)	0.005 (inactive)	0.198 (inactive)	-0.111 (inactive)	-0.01 (inactive)	0.056 (inactive)	0.112 (inactive)	0.027 (inactive)	-0.032 (inactive)	0.014 (inactive)	0.084 (inactive)	-0.169 (inactive)	-0.001 (inactive)	0.086 (inactive)
POLR2G (UniProt P62487)	0.041 (inactive)	-0.016 (inactive)	0.328 (active)	-0.045 (inactive)	0.003 (inactive)	0.154 (inactive)	0.039 (inactive)	0.042 (inactive)	-0.016 (inactive)	-0.03 (inactive)	0.039 (inactive)	-0.014 (inactive)	-0.046 (inactive)	-0.006 (inactive)	-0.054 (inactive)	0.127 (inactive)	0.001 (inactive)	0.106 (inactive)	-0.022 (inactive)	0.109 (inactive)
PPIL1 (UniProt Q9Y3C6)	-0.007 (inactive)	-0.088 (inactive)	0.096 (inactive)	-0.016 (inactive)	0.042 (inactive)	0.09 (inactive)	0.056 (inactive)	-0.062 (inactive)	0.052 (inactive)	-0.042 (inactive)	-0.079 (inactive)	0.05 (inactive)	-0.008 (inactive)	-0.015 (inactive)	-0.078 (inactive)	0.12 (inactive)	-0.023 (inactive)	-0.017 (inactive)	-0.051 (inactive)	-0.028 (inactive)
PRMT3 (UniProt O60678)	0.021 (inactive)	-0.046 (inactive)	0 (inactive)	-0.017 (inactive)	0.058 (inactive)	-0.005 (inactive)	0.035 (inactive)	0.011 (inactive)	0.061 (inactive)	-0.064 (inactive)	0.026 (inactive)	-0.099 (inactive)	0.008 (inactive)	-0.017 (inactive)	-0.005 (inactive)	0.098 (inactive)	-0.122 (inactive)	-0.111 (inactive)	0.013 (inactive)	0.048 (inactive)
PEX7 (UniProt O00628)	0.045 (inactive)	0.06 (inactive)	-0.023 (inactive)	0.061 (inactive)	0.005 (inactive)	-0.005 (inactive)	-0.047 (inactive)	0.03 (inactive)	-0.023 (inactive)	-0.039 (inactive)	0.013 (inactive)	-0.063 (inactive)	0.058 (inactive)	-0.002 (inactive)	-0.01 (inactive)	-0.09 (inactive)	-0.003 (inactive)	0.072 (inactive)	-0.032 (inactive)	0.055 (inactive)
PIP4P2 (UniProt Q8N4L2)	0.056 (inactive)	-0.003 (inactive)	-0.048 (inactive)	0.072 (inactive)	-0.007 (inactive)	0.004 (inactive)	-0.003 (inactive)	-0.106 (inactive)	-0.04 (inactive)	0.093 (inactive)	0.053 (inactive)	-0.383 (active)	0.027 (inactive)	0.14 (inactive)	0.022 (inactive)	0.007 (inactive)	0.009 (inactive)	-0.016 (inactive)	0.03 (inactive)	0.061 (inactive)
PPIL4 (UniProt Q8WUA2)	-0.012 (inactive)	-0.072 (inactive)	-0.071 (inactive)	-0.005 (inactive)	-0.123 (inactive)	-0.108 (inactive)	0.07 (inactive)	0.024 (inactive)	0.086 (inactive)	-0.031 (inactive)	-0.001 (inactive)	0.116 (inactive)	0.032 (inactive)	0.101 (inactive)	-0.003 (inactive)	0.015 (inactive)	0.002 (inactive)	-0.005 (inactive)	0.02 (inactive)	0.018 (inactive)
PML (UniProt P29590)	-0.001 (inactive)	-0.038 (inactive)	-0.005 (inactive)	-0.051 (inactive)	0.024 (inactive)	-0.053 (inactive)	-0.008 (inactive)	-0.031 (inactive)	0.005 (inactive)	0 (inactive)	-0.043 (inactive)	0.014 (inactive)	0.041 (inactive)	0.003 (inactive)	-0.022 (inactive)	-0.026 (inactive)	-0.015 (inactive)	-0.081 (inactive)	0.024 (inactive)	0.119 (inactive)
PTDSS1 (UniProt P48651)	-0.011 (inactive)	0.006 (inactive)	0.129 (inactive)	0.048 (inactive)	-0.065 (inactive)	0.13 (inactive)	0.292 (inactive)	0.07 (inactive)	0.224 (inactive)	0.01 (inactive)	-0.015 (inactive)	0.075 (inactive)	0.053 (inactive)	0.124 (inactive)	-0.098 (inactive)	-0.071 (inactive)	0.041 (inactive)	-0.012 (inactive)	0.04 (inactive)	-0.098 (inactive)
POLD1 (UniProt P28340)	0.018 (inactive)	-0.052 (inactive)	-0.121 (inactive)	0.055 (inactive)	-0.01 (inactive)	-0.115 (inactive)	-0.004 (inactive)	-0.004 (inactive)	0.131 (inactive)	-0.029 (inactive)	0.025 (inactive)	-0.038 (inactive)	0.007 (inactive)	0.024 (inactive)	-0.042 (inactive)	-0.006 (inactive)	0.007 (inactive)	0.047 (inactive)	0.01 (inactive)	0 (inactive)
PI4K2A (UniProt Q9BTU6)	0.058 (inactive)	0.041 (inactive)	0.013 (inactive)	-0.008 (inactive)	-0.024 (inactive)	-0.014 (inactive)	-0.027 (inactive)	-0.11 (inactive)	0.057 (inactive)	0.02 (inactive)	0.012 (inactive)	-0.066 (inactive)	-0.037 (inactive)	-0.044 (inactive)	-0.006 (inactive)	-0.015 (inactive)	-0.027 (inactive)	0.005 (inactive)	0 (inactive)	0.049 (inactive)
PTGFRN (UniProt Q9P2B2)	0.029 (inactive)	0.082 (inactive)	-0.029 (inactive)	0 (inactive)	-0.092 (inactive)	-0.049 (inactive)	-0.024 (inactive)	0.056 (inactive)	-0.004 (inactive)	0.053 (inactive)	0.006 (inactive)	0.129 (inactive)	-0.021 (inactive)	0.073 (inactive)	0.01 (inactive)	0.139 (inactive)	0.025 (inactive)	0.124 (inactive)	0.036 (inactive)	0.122 (inactive)
PTGES3 (UniProt Q15185)	-0.023 (inactive)	-0.057 (inactive)	-0.215 (inactive)	0.023 (inactive)	0.088 (inactive)	-0.205 (inactive)	-0.059 (inactive)	0.034 (inactive)	0.032 (inactive)	-0.068 (inactive)	0.23 (inactive)	-0.091 (inactive)	0.055 (inactive)	0.004 (inactive)	0.016 (inactive)	-0.044 (inactive)	0.044 (inactive)	-0.038 (inactive)	0.007 (inactive)	0.027 (inactive)
PIR (UniProt O00625)	0.025 (inactive)	-0.01 (inactive)	-0.068 (inactive)	-0.284 (active)	-0.002 (inactive)	-0.09 (inactive)	0.045 (inactive)	0 (inactive)	-0.045 (inactive)	0.012 (inactive)	-0.338 (active)	0.015 (inactive)	0.011 (inactive)	0.033 (inactive)	-0.038 (inactive)	0.085 (inactive)	0.061 (inactive)	0.011 (inactive)	0.018 (inactive)	0.077 (inactive)
PDCD6IP (UniProt Q8WUM4)	-0.11 (inactive)	-0.227 (inactive)	-0.132 (inactive)	0.048 (inactive)	0.034 (inactive)	-0.141 (inactive)	0.119 (inactive)	0.055 (inactive)	0.138 (inactive)	-0.048 (inactive)	0.105 (inactive)	-0.022 (inactive)	0.079 (inactive)	-0.018 (inactive)	0.045 (inactive)	0.022 (inactive)	0.06 (inactive)	-0.118 (inactive)	-0.04 (inactive)	0.009 (inactive)
